The structures appear in SMILES notation. Several values for one entry are separate records, joined by “and”; a condition that tells them apart may be missing. Identical values can stand only once. Activity calls are given as the source filed them. How the calls were made is not given here.

By inhibition is commonly meant the share of the control response that was lost under treatment.

This experiment is described as follows: Brca1-Bard1 BiLC signal decrease – luminescence, single concentration, counter-screen for Mdm2/MdmX interaction inhibitor project, confirmation (AID 504668). The following applies: Brca1/Bard1 bimolecular luciferase complementation counterscreen, at 8 µM, active compounds read high.
For `O=C1[C@H]2[C@@H](c3ccc(F)cc3)N3C(=O)N(c4ccc(Br)cc4)C(=O)[C@@]3(Cc3ccc(Cl)cc3)[C@H]2C(=O)N1C1CCCCC1`, the inhibition is 27.8% (active).

Consider `CCOc1cc(/C=N/N=C(\N)c2nonc2N)cc(Br)c1OCc1cccc2ccccc12`, for which the inhibition is 33.4% (active). The value for `CCC(C)n1c(=O)c(C(=O)Nc2ccccc2S(N)(=O)=O)c(O)c2ccccc21` (centres undefined) was 30.8% (active). The value for `CCC(=O)NC(c1cccs1)c1ccc2cccnc2c1O` (centres undefined) was 23.3% (active); that for `CCOc1ccccc1CNC(=O)c1cc2oc3ccccc3c2n1CC` was 25.6% (active).

For `CC(=O)c1ccc(Sc2nnnn2-c2ccccc2)c([N+](=O)[O-])c1`, the inhibition is 30.1% (active). The value for `CCN(CC)CCNc1cc(C)nc2c1C(=O)C(=O)C=C2N1CCCCC1` was 28.9% (active); that for `Cc1ccc(S(=O)(=O)c2c(C)nn(C(C)(C)C)c2OC(=O)c2ccc(Br)o2)cc1` was 29.3% (active); that for `C1CCC(C(CC2CCCCN2)C2CCCCC2)CC1` (centres undefined) was 35.2% (active) and 23.8% (active). The value for `Cc1sc2ncnc(N3CCC(C(=O)N(C)CC(=O)Nc4ccc(Cl)c(C(F)(F)F)c4)CC3)c2c1C` was 29% (active). For `Cc1cc(C2CCCCC2)n(O)c(=O)c1`, the inhibition is 32.2% (active). The value for `Cc1ccc(C(C)C)c(OCc2nn(CC(=O)c3ccc(Cl)cc3)c3[n+]2CCCCC3)c1` was 25% (active); that for `CCN1C(=O)C2(Nc3ccccc3-c3nc4ccccc4n32)c2cc(OC)ccc21` (centres undefined) was 23.7% (active); that for `COc1cccc(/C=C2\SC(=S)N(CCC(=O)NCCc3ccc(O)cc3)C2=O)c1` was 35.4% (active).

With `CN1CCN(C(=O)CCCN2C(=O)/C(=C/c3cccc(Br)c3)SC2=S)CC1`, the inhibition was 29.2% (active). The value for `COc1ccc(-n2c(SCC(=O)Nc3ncc(Cl)cc3Cl)nc3ccccc32)cc1` was 29.2% (active); that for `Cc1cc(C)nc(N/N=C/c2cc(Br)ccc2O)n1` was 26.2% (active). `CC(C)CC[n+]1ccccc1/C=C/c1ccc(N(C)C)cc1`: the inhibition was 26.6% (active). The value for `CC(=O)NC(c1cccs1)c1cc(F)c2cccnc2c1O` (centres undefined) was 30.4% (active); that for `Cc1nnc(-c2ccccc2)c(=O)n1/N=C/c1c(O)ccc2ccccc12` was 30.7% (active); that for `CC(Oc1ccc(Br)cc1)C(=O)Nc1nc(-c2ccccn2)cs1` (centres undefined) was 35.4% (active). The value for `COc1ccc([C@@H]2[C@@H]3C(=O)N(C(C)(C)C)C(=O)[C@@H]3[C@]3(CC(C)C)C(=O)N(c4ccc(C(F)(F)F)cc4)C(=O)N23)cc1` was 35% (active). Consider `FC(F)(F)c1cccc(NC(=S)N(CCCN2CCCC2)Cc2cccn2Cc2ccc(Cl)cc2)c1`, for which the inhibition was 30.3% (active). The value for `CCN(CC)C(=O)CN1C(=O)/C(=C/c2ccccc2)SC1=S` was 27.6% (active); that for `C#CCn1c(=NC(=O)c2ccc(S(=O)(=O)N3CCc4ccccc4C3)cc2)sc2cc(S(N)(=O)=O)ccc21` was 23% (active); that for `COc1ccc(NC(=O)CSc2nc3c(sc4ccccc43)c(=O)n2CCCN2CCCC2)cc1` was 23.1% (active). As to `C/C(=N\NC(=O)C1CCCN(S(=O)(=O)c2ccccc2)C1)c1ccccn1` (centres undefined), the inhibition is 35.2% (active). The value for `N=c1c2c(-c3ccccc3)c(-c3ccccc3)n(Cc3ccco3)c2ncn1Cc1ccccc1` was 23% (active). The value for `Cc1cc(NC(=O)/C=C/C(=O)N(c2ccccc2C)C(C(=O)NC2CCCC2)c2ccc(F)cc2)no1` (centres undefined) was 28.7% (active). The value for `O=C(Nc1ccc(Br)c(C(F)(F)F)c1)c1ccc(C(F)(F)F)cc1` was 28.7% (active). For the compound `O=C(CCl)N1N=C(c2ccco2)CC1c1ccco1` (centres undefined), the inhibition was 31.2% (active).

As for `C(=N\Nc1nc(-c2ccccn2)nc2ccccc12)/c1ccccc1`, the inhibition is 26.1% (active).

For the compound `O=C(Nc1ccc(OC(F)(F)F)cc1)Nc1cccc([N+](=O)[O-])c1`, the inhibition is 35.8% (active). Turning to `CN1CCN(c2cc(N3CCN(C(=O)c4ccco4)CC3)c3c4c(onc24)-c2ccccc2C3=O)CC1`, the inhibition is 24.3% (active). For `c1ccc(-c2noc(-c3ccc4ccccc4c3)n2)nc1`, the inhibition was 27% (active).

Turning to `Cc1ccc(CNC(=O)c2ccc3c(=O)c(O)c(-c4ccc(C)cc4)[nH]c3c2)cc1`, the inhibition is 29% (active).

Regarding `Cc1cccc(C(=O)NC(C(=O)Nc2nc(-c3ccccn3)cs2)C(C)C)c1` (centres undefined), the inhibition is 30.7% (active). On to `CCn1c(SCc2c(Cl)cccc2Cl)nc2nc3c(cc2c1=O)CCCC3`, for which the inhibition is 35.8% (active). The value for `O=C(CSCC(=O)Nc1ccccc1)N/N=C/c1c(O)ccc2ccccc12` was 28.3% (active).

The values are drawn from PubChem BioAssay.
